The values below come from PubChem BioAssay (NCATS).

Results filed as inconclusive are left out. The source made the active and inactive calls. Unless noted, calls come from the whole dose curve; as a rule, active = well fitted curve in the direction sought with a large enough effect; inconclusive = small, poorly fitted or top-dose-only effect, or another doubt; inactive = no such curve, though single readings can be large; an effect the other way counts as inactive or inconclusive.

The target of assay [1] is Cytochrome P450 3A4 (Homo sapiens) (UniProt P08684). The assay is described as follows: qHTS Assay for Activators of Cytochrome P450 3A4 (AID 885). Note: nearly all actives have a fitted effect of over 65% in size. Summed up:
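Using 20nM recombinant human CYP3A4 in potassium phosphate (200mM), substrate Luciferin-PPXE at 25uM, luminescent luciferin detection followed a 60-min RT NADPH reaction; data scaled to 57 uM ketoconazole.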

Assay [2] in a line: Confirmation and Secondary Assay for Modulators of Hemoglobin Beta Chain Splicing at IVS2 654 locus (AID 910).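 Note: HeLa cells stably carrying EGFP split by mutant beta-globin IVS2-654 intron; % of control where 0% means no effect.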 The procedure, abridged: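 HeLa cells stably expressing EGFP interrupted by β-globin IVS2-654 intron, seeded overnight in Opti-MEM/2% FCS, then treated 2 days at 37 °C. Restored splicing read as total peak GFP intensity per well by laser scanning cytometry (488 nm excitation, 500–520 nm emission); 500 nM antisense PNA as control.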

Assay [3] in a line: Confirmation and Secondary Assay for Modulators of Hemoglobin Beta Chain Splicing at IVS2 705 locus (AID 930).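 Note: HeLa cells stably expressing the EGFP-705 splicing reporter; GFP fluorescence per well restored by corrected splicing of the IVS2-705 intron in EGFP; % of control where 0% means no effect.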 Summed up:
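Secondary splice-site specificity test uses HeLa expressing CMV-driven EGFP interrupted by IVS2-705; cells were treated 2 days at 37C with 500 nM antisense PNA as positive control.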

Assay [4] is described as follows: qHTS Assay for Lipid Storage Modulators (AID 1519; calls by dose curve; for activity change, negative = inhibition: % is set by controls: 0 for no effect and ±100 for the full control effect). Conditions: Drosophila S3 cells, BODIPY lipid droplet/cell ratio, laser cytometry, cells loaded with oleic acid; for activity change, negative = inhibition: at 57.5 µM (top of the series). The procedure, abridged: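 Cells seeded at 5,000 per well were treated with compounds over a concentration series and loaded with oleic acid (400 uM, as added). Lipid droplet fluorescence (488 nm excitation, 500-530 nm channel) was read by laser-scanning cytometry and normalized to 20 uM Triacsin C.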
A general note: qHTS replaces the single test concentration by a dilution series.

The target in assay [5] is Ubiquitin carboxyl-terminal hydrolase 1 (Homo sapiens) (UniProt O94782). Kind of assay: Inhibitors of USP1/UAF1: Pilot qHTS (AID 504865).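 For activity change, negative = inhibition: rhodamine fluorescence freed from ubiquitin-rhodamine substrate followed over time; top concentration of the series differs between compounds; % is set by controls: 0 for no effect and ±100 for the full control effect.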 Note: nearly all actives have a fitted effect of over 35% in size. Note: potency is the fitted concentration of half-maximal effect. The procedure, abridged:
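Enzyme-free wells gave the negative control, while test wells held 1nM USP1/UAF1 preincubated with compound for 15 min at room temperature. Ub-Rho at 150nM final started the reaction, and fluorescence at 480/540 nm was recorded kinetically.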

Assay [6] addresses Luciferin 4-monooxygenase (Photinus pyralis) (UniProt P08659). The assay is described as follows: Biochemical firefly luciferase enzyme assay for NPC (AID 624030).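 For activity change, negative = inhibition: purified P. pyralis luciferase at 10 nM with luciferin and ATP substrate; 0% = DMSO and -100% = full luciferase inhibition by PTC124 control.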 Note: nearly all actives have a fitted effect of over 70% in size. Note: potency is the fitted concentration of half-maximal effect. The procedure, abridged:
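Purified P. pyralis luciferase at 10 nM in 50 mM Tris Acetate (final), luminescence read within 5 minutes of enzyme addition to compounds. Activity normalised to PTC124 versus DMSO; concentration-response curves classed by r2, magnitude and activity.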

Assay [7] in a line: qHTS profiling for inhibitors of Plasmodium falciparum proliferation (AID 504749).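 For activity, negative = inhibition: 0% = DMSO vehicle and full inhibition = artemisinin control.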 Note: nearly all actives have a fitted effect of over 60% in size. Note: potency is the fitted concentration of half-maximal effect. Conditions: P. falciparum in erythrocytes, SYBR Green DNA, 72 h, at 28.7 µM (top of the series). The procedure, abridged: (§1)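 Each compound contacts P. falciparum-infected red blood cells for 72 h at 37 C; lysis buffer (Tris, EDTA, saponin, Triton X, SYBR Green I) is added and fluorescence measured next morning; values normalized to controls.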

Assay [8] deals with CP201. The assay is described as above. Conditions: P. falciparum in erythrocytes, SYBR Green DNA, 72 h; series mostly up to 12.8 µM. The procedure, abridged: as §1
The test system of assay [9] is CP262. Described as above. Particulars: P. falciparum in erythrocytes, SYBR Green DNA, 72 h; series mostly up to 12.8 µM. The procedure, abridged:
as §1

The subject of assay [10] is CP268. Described as above. Particulars: P. falciparum in erythrocytes, SYBR Green DNA, 72 h; series mostly up to 12.8 µM. Summed up:
as §1

In assay [11] the test system is CP269. Described as above. Conditions: P. falciparum in erythrocytes, SYBR Green DNA, 72 h; series mostly up to 12.8 µM. Summed up:
as §1

Assay [12] deals with CP286. The description is as above. Particulars: P. falciparum in erythrocytes, SYBR Green DNA, 72 h; series mostly up to 12.8 µM. Summed up:
as §1

Assay [13] concerns CP305. The description is as above. Conditions: P. falciparum in erythrocytes, SYBR Green DNA, 72 h; series mostly up to 12.8 µM. The procedure, abridged: as §1
For assay [14], the system named is DIV30. Described as above. Particulars: P. falciparum in erythrocytes, SYBR Green DNA, 72 h; series mostly up to 12.8 µM. The procedure, abridged:
as §1

Assay [15] has as its system FAB9. The description is as above. Particulars: P. falciparum in erythrocytes, SYBR Green DNA, 72 h; series mostly up to 12.8 µM. The procedure, abridged: as §1
For assay [16], the system named is JCK. The description is as above. Conditions: P. falciparum in erythrocytes, SYBR Green DNA, 72 h; series mostly up to 12.8 µM. The procedure, abridged: as §1
Assay [17] relates to PC49. Described as above. Conditions: P. falciparum in erythrocytes, SYBR Green DNA, 72 h; series mostly up to 12.8 µM. Summed up:
as §1

In assay [18] the target is DNA dC->dU-editing enzyme APOBEC-3G (Homo sapiens) (UniProt Q9HC16). The assay is described as follows: qHTS for inhibitors of Vif-A3G interactions: Validation (AID 588379). Note: 0% is about no effect. Summed up:
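Yellow fluorescence (Ex 488, Em 500-530) of Vif-coexpressing HeLa A3G-eYFP cells, scanned by Acumen cytometer, reports blocked A3G degradation. Cells plated at 700/well overnight at 37 deg C before compound addition, then a further overnight compound incubation at 37 deg C.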

Assay [19] concerns the target Cytochrome P450 3A4 (Homo sapiens) (UniProt P08684). The assay is described as follows: qHTS Assay for Inhibitors and Substrates of Cytochrome P450 3A4 (AID 884). Note: % is set by controls: 0 for no effect and ±100 for the full control effect; nearly all actives have a fitted effect of over 50% in size. The procedure, abridged:
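Luminescent readout of luciferin produced by CYP3A4 (20 nM) dealkylation of Luciferin-PPXE, 25 uM (its KM). NADPH-driven reaction ran 60 min at RT after 10 min compound preincubation; data scaled to 57 uM ketoconazole as 100% inhibition.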

Assay [20] concerns CP194. Kind of assay: qHTS profiling for inhibitors of Plasmodium falciparum proliferation (AID 504749).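 For activity, negative = inhibition: 0% = DMSO vehicle and full inhibition = artemisinin control.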 Note: nearly all actives have a fitted effect of over 60% in size. Note: potency is the fitted concentration of half-maximal effect. Conditions: P. falciparum in erythrocytes, SYBR Green DNA, 72 h; series mostly up to 12.8 µM. Summed up:
as §1

The mark [21] stands for this setting: measured here: cell count channel max response.
Setting [22] is: measured here: lipid channel max response.

Cytochrome P450 3A4 (Homo sapiens), sequence (P08684 whole entry, looked up): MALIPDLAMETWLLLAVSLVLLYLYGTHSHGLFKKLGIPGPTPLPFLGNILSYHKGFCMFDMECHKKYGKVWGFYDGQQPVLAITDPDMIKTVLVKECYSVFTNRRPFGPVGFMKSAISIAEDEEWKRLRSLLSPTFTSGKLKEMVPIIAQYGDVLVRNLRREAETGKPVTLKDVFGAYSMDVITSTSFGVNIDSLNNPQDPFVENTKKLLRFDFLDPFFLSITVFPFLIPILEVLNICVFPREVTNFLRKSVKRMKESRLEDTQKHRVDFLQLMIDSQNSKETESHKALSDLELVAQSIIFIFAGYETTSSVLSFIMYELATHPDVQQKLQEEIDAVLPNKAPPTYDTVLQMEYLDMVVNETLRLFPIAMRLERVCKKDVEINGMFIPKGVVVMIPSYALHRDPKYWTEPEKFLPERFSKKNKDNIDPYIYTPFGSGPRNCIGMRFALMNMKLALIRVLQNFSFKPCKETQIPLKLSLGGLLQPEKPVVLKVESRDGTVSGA
DNA dC->dU-editing enzyme APOBEC-3G (Homo sapiens), sequence (Q9HC16 whole entry, looked up): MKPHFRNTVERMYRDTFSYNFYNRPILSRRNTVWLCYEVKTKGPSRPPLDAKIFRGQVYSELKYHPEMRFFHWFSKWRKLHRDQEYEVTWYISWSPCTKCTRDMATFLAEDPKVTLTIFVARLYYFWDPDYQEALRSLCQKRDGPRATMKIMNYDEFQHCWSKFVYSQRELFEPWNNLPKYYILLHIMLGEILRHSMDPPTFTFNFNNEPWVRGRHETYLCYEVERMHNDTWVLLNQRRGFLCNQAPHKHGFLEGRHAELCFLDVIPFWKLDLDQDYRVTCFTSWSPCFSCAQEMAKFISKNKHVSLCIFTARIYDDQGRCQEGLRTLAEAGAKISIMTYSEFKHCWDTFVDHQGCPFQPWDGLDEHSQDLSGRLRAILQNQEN
Ubiquitin carboxyl-terminal hydrolase 1 (Homo sapiens), sequence (O94782 whole entry, looked up): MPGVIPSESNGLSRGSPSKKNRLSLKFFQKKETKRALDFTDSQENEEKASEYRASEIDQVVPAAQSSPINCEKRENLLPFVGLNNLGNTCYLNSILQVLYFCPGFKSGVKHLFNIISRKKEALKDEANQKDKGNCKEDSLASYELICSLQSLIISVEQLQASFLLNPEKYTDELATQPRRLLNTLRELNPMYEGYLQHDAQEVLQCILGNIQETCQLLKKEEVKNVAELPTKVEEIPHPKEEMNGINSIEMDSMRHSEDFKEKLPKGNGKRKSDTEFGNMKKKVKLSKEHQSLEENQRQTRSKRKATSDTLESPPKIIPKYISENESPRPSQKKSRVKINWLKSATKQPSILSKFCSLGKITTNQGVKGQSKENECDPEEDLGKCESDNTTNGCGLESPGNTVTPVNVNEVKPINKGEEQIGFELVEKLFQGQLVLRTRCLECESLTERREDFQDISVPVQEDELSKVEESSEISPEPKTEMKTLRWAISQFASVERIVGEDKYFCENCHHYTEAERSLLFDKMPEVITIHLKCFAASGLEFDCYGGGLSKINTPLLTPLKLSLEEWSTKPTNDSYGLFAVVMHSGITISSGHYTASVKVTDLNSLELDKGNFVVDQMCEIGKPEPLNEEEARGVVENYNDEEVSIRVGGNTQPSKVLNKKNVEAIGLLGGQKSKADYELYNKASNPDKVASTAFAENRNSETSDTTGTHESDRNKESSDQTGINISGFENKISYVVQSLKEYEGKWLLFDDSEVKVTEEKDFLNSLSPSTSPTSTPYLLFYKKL
Luciferin 4-monooxygenase (Photinus pyralis), sequence (P08659 whole entry, looked up): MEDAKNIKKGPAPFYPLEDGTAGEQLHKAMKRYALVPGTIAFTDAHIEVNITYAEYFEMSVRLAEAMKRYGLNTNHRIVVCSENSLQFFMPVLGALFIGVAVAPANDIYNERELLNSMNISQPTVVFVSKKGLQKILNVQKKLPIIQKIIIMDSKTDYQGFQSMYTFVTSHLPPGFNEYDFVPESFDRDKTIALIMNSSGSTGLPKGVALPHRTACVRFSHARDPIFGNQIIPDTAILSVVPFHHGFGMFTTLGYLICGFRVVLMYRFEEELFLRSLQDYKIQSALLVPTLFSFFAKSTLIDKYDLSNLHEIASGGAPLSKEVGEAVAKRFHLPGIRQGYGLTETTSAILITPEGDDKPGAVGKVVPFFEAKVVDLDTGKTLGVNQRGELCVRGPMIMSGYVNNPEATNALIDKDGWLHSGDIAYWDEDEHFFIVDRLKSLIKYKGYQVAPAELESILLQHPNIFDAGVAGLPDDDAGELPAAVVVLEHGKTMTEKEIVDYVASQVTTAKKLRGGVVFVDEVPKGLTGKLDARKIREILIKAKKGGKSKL

As to `C=Cc1c(C)/c2[n-]/c1=C\c1[n-]c(c(CC)c1C)/C=c1\[n-]c3c(c1C)C(=O)C(C(=O)[O-])C=3c1[n-]c(c(C)c1CCC(=O)[O-])\C=2.[Cu].[Na+].[Na+]` (stereo not given), the Potency entry in [1], in assay [2], in [3], in assay [8], in [9] and in [10] was “inactive” each time. For the same compound, the Potency result in [11], in assay [12], in [13], in assay [14], in [15] and in assay [16] was “inactive” each time. In addition, the Potency entry in assay [17] is “inactive”. In assay [4], the activity change, negative = inhibition was 23.5% (inactive). Besides, the max response in assay [4] (setting [21]) was -5.82%; in [4] (setting [22]) it was 20.1%. For the same compound, the Potency in assay [5] was 20 µM (active); in [6] it was 32.2 µM (active). Besides, in [7] (parasite line A), the activity, negative = inhibition was -17.5% (inactive).
As for `CC[C@H](CC[C@@H](C)C1CC[C@H]2[C@@H]3CC=C4C[C@@H](O)CC[C@]4(C)[C@H]3CC[C@]12C)C(C)C` (stereo not given in full), the activity change, negative = inhibition in assay [4] is -0.0175% (inactive). The max response turned out to be 43.5% in [4] (setting [21]) and 42.8% in [4] (setting [22]). In addition, in [5], the Potency entry was “inactive”. In addition, in [18], the compound was classed as inactive.
Take `C#C[C@]1(O)CCC2C3CCC4=CC(=O)CCC4C3CC[C@@]21C` (stereo not given in full): the Potency result in assay [2], in assay [3], in assay [5] and in assay [6] was “inactive” in each case. In addition, the activity change, negative = inhibition in assay [4] was 3.02% (inactive). In addition, the max response was 2.28% in assay [4] (setting [21]) and 5.87% in assay [4] (setting [22]).
For `CCC1OC(=O)CC(O)C(C)[C@@H](O[C@@H]2OC(C)[C@H](O[C@@H]3C[C@@](C)(O)C(O)C(C)O3)C(N(C)C)C2O)[C@H](CC=O)CC(C)C(=O)/C=C/C(C)=C/[C@@H]1COC1OC(C)C(O)C(OC)[C@@H]1OC` (stereo not given in full), the Potency result in assay [19], in assay [3], in assay [5], in [6], in [15] and in assay [16] was “inactive” in each case. Further, in [17], the Potency result is “inactive”. Further, the activity change, negative = inhibition in assay [4] is 0.0526% (inactive). Moreover, the max response was -1.62% in assay [4] (setting [21]) and 4.9% in [4] (setting [22]). In assay [12], the Potency is 1 µM (active).
Regarding `CCC(CCC(C)C1CCC2C3CC=C4CC(O)CC[C@@]4(C)C3CC[C@@]12C)C(C)C` (stereo not given in full), the Potency entry in assay [2], in [3], in [5], in assay [6], in assay [20] and in assay [8] was “inactive” each time. The Potency result in assay [9], in [10], in [11], in assay [12], in assay [13] and in assay [14] was “inactive” in each case. Further, the Potency result in [15], in assay [16] and in [17] was “inactive” throughout. In assay [4], the activity change, negative = inhibition was 3.18% (inactive). The max response is 9.21% in [4] (setting [21]) and 15.1% in assay [4] (setting [22]). Also, the results for the activity, negative = inhibition in [7] (parasite line A) and in assay [7] (parasite line B) were -3.58% (inactive) and 13.1% (inactive), respectively.
Take `OCC1OC(Oc2cccc3cccnc23)C(O)C(O)C1O` (stereo not given): the Potency result in assay [19] and in [5] was “inactive” each time. In assay [4], the activity change, negative = inhibition was -4.73% (inactive). For the same compound, the max response in [4] (setting [21]) is -12.4%; in assay [4] (setting [22]), -14.1%. Besides, the call in assay [18] was inactive.
On to `CC1=C(C2=C(C)C(C(C)C)C3=C(C(=O)C(O)C3O)C2O)C(O)C2=C(C(O)C(O)C2=O)C1C(C)C` (stereo not given), for which the Potency entry in assay [19] and in assay [5] was “inactive” throughout. Also, in [4], the activity change, negative = inhibition is 1.34% (inactive). The max response in [4] (setting [21]) amounted to 12.4%; in assay [4] (setting [22]), 12.8%. The compound was called inactive in assay [18].
For `CC(=O)N[C@@H]1C(O)OC(CO)C(O)C1O` (stereo not given in full), the Potency entry in assay [19], in [2], in [3], in [5], in assay [6] and in assay [20] was “inactive” throughout. Further, the Potency result in assay [8], in [9], in [10], in assay [11], in assay [12] and in assay [13] was “inactive” in each case. Further, the Potency result in assay [14], in assay [15], in assay [16] and in assay [17] was “inactive” in each case. Besides, in [4], the activity change, negative = inhibition is 4.62% (inactive). In addition, the max response in assay [4] (setting [21]) came out at 4.28%; in [4] (setting [22]), 11.6%. In addition, the activity, negative = inhibition was 3.66% (inactive) in assay [7] (parasite line A) and 14.7% (inactive) in assay [7] (parasite line B).
